SENP7 inh – inhibitors of human SENP7 protease | inhibition, % at 5 µM | 1.5% of 330,000 active | recombinant SENP7, Z-RLRGG-aminoluciferin luminescence, 40 min | Q9BQF6;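 active = inhibition above about 50% at the single test dose, limit read from the data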;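 also: plate controls were DMSO with enzyme for no effect and no enzyme buffer wells for full effect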
SENP6 inh – inhibitors of human SENP6 protease. Q9GZR1. Recombinant SENP6 catalytic domain, aminoluciferin luminescence. inhibition, % at 10 µM. 1.8% of 330,000 active. AID 2599;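 active = inhibition above about 50% at the single tested dose, limit read from the data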;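 also: plate controls were DMSO wells with enzyme for no effect and DMSO wells lacking enzyme for full effect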
Target sequence (Q9GZR1 628-1112 limits assumed): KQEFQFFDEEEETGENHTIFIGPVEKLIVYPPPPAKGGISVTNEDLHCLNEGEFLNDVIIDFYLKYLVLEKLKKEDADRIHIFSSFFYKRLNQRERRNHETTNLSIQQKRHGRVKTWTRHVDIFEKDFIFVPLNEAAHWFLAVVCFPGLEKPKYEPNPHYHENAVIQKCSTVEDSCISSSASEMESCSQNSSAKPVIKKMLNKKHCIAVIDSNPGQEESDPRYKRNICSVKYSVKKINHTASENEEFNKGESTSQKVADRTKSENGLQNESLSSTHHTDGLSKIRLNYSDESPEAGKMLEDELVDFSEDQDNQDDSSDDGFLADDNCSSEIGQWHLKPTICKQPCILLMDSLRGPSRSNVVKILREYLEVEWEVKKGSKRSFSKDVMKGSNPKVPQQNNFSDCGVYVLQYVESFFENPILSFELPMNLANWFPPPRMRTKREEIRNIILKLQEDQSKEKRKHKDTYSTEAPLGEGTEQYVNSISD
HSP90 inh – inhibitors of HSP90 luciferase refolding in rabbit reticulocyte lysate; 0.91% of 290,000 active; inhibition, % at 5.6 µM; AID 1789; luciferase refolding luminescence, 3 h;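 active = inhibition above the screen-wide mean plus 3 SD, computed separately per campaign, cut at about 16% in these data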;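 also: 0% = DMSO wells and 100% = 60 µM geldanamycin wells; inhibitors lower the luminescence because luciferase stays unfolded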
SENP8 block-1 – blocks human SENP8 cleavage of Nedd8 substrate; Q96LD8; recombinant SENP8, Nedd8 substrate fluorescence; inhibition, % at 20 µM; 0.64% of 360,000 active; AID 602440; in the data active = inhibition mostly above about 40%, no sharp cut-off; inactive = mostly below about 27%
Target sequence (Q96LD8 whole entry, looked up): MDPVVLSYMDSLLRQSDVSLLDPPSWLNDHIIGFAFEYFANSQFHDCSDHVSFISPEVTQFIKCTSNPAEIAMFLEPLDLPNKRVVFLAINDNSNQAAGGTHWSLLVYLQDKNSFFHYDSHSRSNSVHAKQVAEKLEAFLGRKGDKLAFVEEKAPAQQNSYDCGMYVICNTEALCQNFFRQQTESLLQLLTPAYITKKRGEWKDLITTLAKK
Platelet DG rel – modulates dense granule release in human platelets; human platelet-rich plasma, SFLLRN dense granule ATP release, luminescence; 0.22% of 300,000 active; inhibition, %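 (compounds screened at 7.5 µM in platelet-rich plasma)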;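 active = mean replicate score, as percent of positive control, at or above 50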
SENP8 block-2 – SENP8 protease inhibition. Q96LD8. inhibition, % at 10 µM. purified SENP8, Z-RLRGG-aminoluciferin cleavage, luminescence. 1.2% of 330,000 active; in the data active = inhibition above about 50%
HSP90 confirm – confirmation of HSP90 inhibitors; shares compounds with HSP90 inh; rabbit reticulocyte lysate, luciferase refolding luminescence, 3 h; inhibition, % at 5.9 µM; 64% of 2,300 active; in the data active = inhibition above about 18%;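 also: 0% = vehicle wells and 100% = reference inhibitor wells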
FLuc counter – firefly luciferase inhibition, HSP90 counter-screen. shares compounds with HSP90 inh. purified native firefly luciferase, luminescence. inhibition, % at 5.9 µM. 48% of 2,300 active;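 active = inhibition above the mean inhibition of all tested sample wells plus 3 SD, cut at about 10% in these data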;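 also: 0% = DMSO with luciferase and 100% = wells lacking luciferase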
SENP8 conf – human SENP8 inhibition, confirmed; shares compounds with SENP7 inh; Recombinant SENP8, Z-RLRGG-aminoluciferin luminescence, 60 min; inhibition, % at 12.5 µM; 40% of 6,200 active; AID 488912;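 active = mean inhibition across replicates above about 50%, limit read from the data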
SENP6 confirm – human SENP6 inhibition, confirmed; recombinant SENP6, Z-RLRGG-aminoluciferin luminescence; 58% of 6,200 active; shares compounds with SENP7 inh; inhibition, % at 12.5 µM
SENP7 confirm – confirmation of human SENP7 protease inhibitors; inhibition, % at 12.5 µM; 69% of 6,200 active; shares compounds with SENP7 inh; recombinant SENP7, Z-RLRGG-aminoluciferin luminescence, 40 min
Casp3 select – inhibits human caspase-3 in SENP selectivity test; shares compounds with SENP7 inh; purified caspase-3, Z-DEVD-aminoluciferin luminescence, 60 min; inhibition, % at 12.5 µM; 60% of 6,200 active; AID 488918;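 active = mean inhibition above about 50%, limit read from the data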;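 also: plate controls were enzyme with DMSO for no effect and wells without caspase-3 for full effect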
SENP luc ctr – counter-screen for SENP inhibitors: luminescence interference. shares compounds with SENP7 inh. Pre-incubated SENP8/Z-RLRGG-aminoluciferin, luciferase luminescence interference. inhibition, % at 12.5 µM. 39% of 6,200 active. AID 488919;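 active = mean inhibition above about 50% when retested at one dose, limit read from the data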;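 also: plate controls were DMSO wells with completed reaction for no effect and substrate without enzyme for full effect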
Starred values were filed as active, the others as inactive; i = inactive; . = no result shown. In the library only some 2.8% were active in any assay of this set; here they are far more common.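 The calls were made as follows, unless noted: active = mean inhibition above about 50% in the one-dose retest (limit read from the data); inactive = the rest.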

SMILES | SENP7 inh | SENP6 inh | HSP90 inh | SENP8 block-1 | Platelet DG rel | SENP8 block-2 | HSP90 confirm | FLuc counter | SENP8 conf | SENP6 confirm | SENP7 confirm | Casp3 select | SENP luc ctr
O=c1c2c(nc3n1CCCCC3)sc1c(O)c(Br)ccc12 | 34 | 65* | 23* | 6 | -7 | 26 | 35* | 37* | 59* | 59* | 87* | 69* | 14
COc1ccc(C(=O)Nc2ccc3ccccc3c2)c(OC)c1 | 91* | 87* | 24* | 10 | 4 | 87* | 20* | 9.8* | 91* | 91* | 98* | 77* | 72*
CCOC(=O)c1nn(-c2ccccc2)c(=O)c2c(NC(C)=O)scc12 | -5 | -14 | 3 | -109 | -1 | 6 | . | . | . | . | . | . | .
c1ccc(-n2ncc3c(N4CCCCC4)ncnc32)cc1 | 84* | 84* | 56* | 0 | -14 | 85* | 80* | 74* | 86* | 84* | 96* | 86* | 84*
CCOC(=O)C1CCN(c2nc(N)c3c(N)nc(SCC(=O)O)cc3c2C#N)CC1 | . | . | 0 | -415 | 0 | . | . | . | . | . | . | . | .
Cc1nc(Nc2ccc(C(=O)O)cc2)sc1-c1ccccc1 | 100* | 95* | 34* | -400 | -1 | 96* | 84* | 63* | 72* | 92* | 67* | 18 | 6
Cc1ccc(S(=O)(=O)N2CCN(c3ccc([N+](=O)[O-])c(Sc4nncn4C)c3)CC2)cc1 | 2 | 0 | 9 | 28 | 14 | -6 | . | . | . | . | . | . | .
CC(C)c1ccc(/C=N/NC(=O)c2ccccn2)cc1 | 80* | 86* | 28* | 14 | 35 | 79* | 69* | 63* | 71* | 84* | 98* | 89* | 38
COC(=O)c1ccc(C(=O)OC)c(NC(=O)Nc2ccc3c(c2)OCO3)c1 | 2 | 5 | -5 | 6 | -1 | -3 | . | . | . | . | . | . | .
CC(=O)c1ccc(C(=O)N2CCC(n3nccc3NC(=O)C3CC3)CC2)cc1 | 0 | 0 | 1 | 6 | 14 | 4 | . | . | . | . | . | . | .
CC(=O)Nc1ccc(NC(=O)COc2ccc3c(c2)CCC3)cc1 | -1 | -9 | 0 | 20 | 4 | -4 | . | . | . | . | . | . | .
CC(Sc1nnc(N)s1)C(=O)Nc1ccc2c(c1)OCCO2 (stereo unspecified) | 6 | -14 | -4 | 1 | 9 | 2 | . | . | . | . | . | . | .
Cc1ccc2oc(-c3cccc(NC(=S)NC(=O)c4cccs4)c3)nc2c1 | 11 | 45 | 3 | -230 | -9 | 6 | . | . | . | . | . | . | .
O=C(NCCc1ccccc1)c1ccc2c(c1)OCCCO2 | 83* | 85* | 95* | 6 | -2 | 78* | 95* | 90* | 86* | 86* | 98* | 93* | 85*
Cc1ccc(Sc2ncccc2C(=O)N(C)Cc2cccs2)c(C)c1 | 2 | -9 | 0 | 20 | 5 | 5 | . | . | . | . | . | . | .
O=C(CSc1nnc(NC(=O)c2ccccc2)s1)NCc1ccco1 | 36 | 22 | 2 | -2 | 4 | 15 | . | . | . | . | . | . | .
CCCCOc1ccc(C(=O)Nc2ccc3c(c2)OCO3)cc1 | 26 | 8 | 0 | 20 | 10 | -15 | . | . | . | . | . | . | .
COc1ccc(Cl)cc1S(=O)(=O)N1CCC(C(=O)NCc2ccco2)CC1 | -3 | -16 | -2 | 0 | -5 | -2 | . | . | . | . | . | . | .
Oc1ccccc1C1NN=C(c2ccccc2)S1 (stereo unspecified) | 95* | 86* | 24* | -253 | 15 | 61* | 33* | 18* | 39 | 79* | 70* | 65* | 18
CC1CCN(C(=O)C(C)OC(=O)CSc2ccc([N+](=O)[O-])cc2)CC1 (stereo unspecified) | -8 | -3 | . | 8 | . | -8 | . | . | . | . | . | . | .
COc1ccc(O)c(/C=N/N2CCCCC2)c1 | 83* | 80* | 0 | 26 | 18 | 77* | . | . | 78* | 80* | 96* | 88* | 69*
Cc1ccc(C2=C(O)c3ccccc3C(=O)C2=O)cc1 | -2 | 11 | 1 | 10 | -11 | -7 | . | . | . | . | . | . | .
Cc1csc(NC(=O)c2cc3c(s2)CCCC3)n1 | 93* | 95* | 35* | -106 | . | 89* | 50* | 50* | 95* | 96* | 101* | 88* | 86*
Cc1cc(C)c2c(N)c(C(=O)Nc3ncc(C)s3)sc2n1 | 26 | 87* | 70* | i | . | 72* | 92* | 88* | -25 | 86* | 99* | 92* | -2
Cc1ccc(C(=O)Nc2ccccc2C(=O)O)cc1S(=O)(=O)Nc1ccc(Br)cc1 | 1 | 31 | . | 0 | -1 | 19 | . | . | . | . | . | . | .
SMILES | SENP7 inh | SENP6 inh | HSP90 inh | SENP8 block-1 | Platelet DG rel | SENP8 block-2 | HSP90 confirm | FLuc counter | SENP8 conf | SENP6 confirm | SENP7 confirm | Casp3 select | SENP luc ctr
O=[N+]([O-])c1ccc(-c2csc(N3CCCCCC3)n2)cc1 | 1 | -13 | -1 | 28 | -1 | 5 | . | . | . | . | . | . | .
COc1cc(OC)cc(C(=O)NC(C(=O)Nc2ccc3c(c2)OCCO3)C(C)C)c1 (stereo unspecified) | 1 | 0 | . | 16 | . | 2 | . | . | . | . | . | . | .
COc1cccc(/C=N/Nc2nn3cnnc3c3ccccc23)c1O | 3 | 1 | 0 | 14 | -10 | 2 | . | . | . | . | . | . | .
O=C(Cn1nnc(-c2ccccc2)n1)Nc1ccc2c(c1)OCO2 | 5 | -1 | 4 | 17 | 1 | -2 | . | . | . | . | . | . | .
Cc1c(N=Cc2nc3ccccc3n2C)c(=O)n(-c2ccccc2)n1C | 83* | 46 | 32* | 26 | 15 | 51* | 37* | 26* | 58* | 80* | 99* | 97* | 12
Cc1ccc(C(=O)Nc2ccsc2C(=O)O)cc1 | 94* | 94* | 18* | 15 | -4 | 92* | 13 | -1 | 1 | 97* | 102* | 98* | 96*
COc1ccccc1OCC(=O)Nc1ccccn1 | 86* | 82* | 70* | 2 | 27 | 78* | 20* | 3 | 78* | 74* | 94* | 93* | 81*
N#Cc1c(Cl)nc2c(c1C#N)CCCC2 | -1 | -9 | 7 | -6 | 13 | -1 | . | . | . | . | . | . | .
C/C(=N\Nc1nncc2ccccc12)c1ccc(O)cc1 | 36 | 67* | 20* | 30 | -17 | 4 | 32* | 12* | 0 | -9 | 40 | 44 | 12
CCN(CC)C(=O)COc1coc(CN2CCN(c3ccccc3)CC2)cc1=O | -14 | -3 | -3 | 2 | -5 | -10 | . | . | . | . | . | . | .
Cc1cn([C@H]2C[C@H](O)[C@@H](CNCc3cc(Br)ccc3OCc3ccccc3)O2)c(=O)[nH]c1=O | . | . | . | 6 | . | . | . | . | . | . | . | . | .
